According to PubChem BioAssay (NCI):
This is part of a sample that, as a whole, favours compounds with a hit. Of some 83,000 tested, about 20% had one in any assay.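 The endpoint reported here, percent growth, reads 100 for growth as untreated, 0 for no net growth and -100 for all cells dead.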 Calls of active or inactive are those of the source. How the source made its calls: active means growth percent below 10; inactive means the rest.

What was measured:
Assay in all cases: NCI-60 one-dose screen, 48 h (100 = growth as untreated, 0 = no growth, -100 = all killed)
Settings in all cases: 10 µM unless noted
[1] = system: T-47D breast
[2] = system: BT-549 breast
[3] = system: MDA-MB-435 melanoma
[4] = system: SW-620 colon
[5] = system: MCF7 breast
[6] = system: HCT-116 colon
[7] = system: HCC-2998 colon
[8] = system: KM12 colon

Measured: growth

CCCCNC(=O)Oc1ccc(/C(=C(\C)c2ccccc2)c2ccc(OCCN3CCCCC3)cc2)cc1
inactive: [1] 31.6% | [2] 62% | [3] 67.8% | [4] 60.8% | [5] 22.5% | [6] 42.8% | [7] 79% | [8] 52.1%

O=C(Cc1ccc(/C=C/C(=O)c2nccs2)cc1)Nc1ccccc1
active: [6] -43.8%
inactive: [1] 92.8% | [2] 93% | [3] 100% | [4] 51.9% | [5] 84.4% | [7] 105% | [8] 70.7%

O=S(=O)(Nc1ccc(-n2cnc3cc(-c4ccc(O)cc4)ccc32)cc1)c1ccccc1
active: [1] 9.89%
inactive: [2] 94.3% | [3] 98.5% | [4] 109% | [5] 87.9% | [6] 90.3% | [7] 115% | [8] 54.6%

O=C(CCN1CCCC1)Nc1ccc2c(NCCCc3ccccc3)c3ccccc3nc2c1
active: [3] -87.8% | [4] -63.3% | [5] -44.3% | [6] -63.5% | [7] 2.16% | [8] -10%
inactive: [1] 11.6% | [2] 47.7%

O=C(/C=C(/C=C/c1coc2ccccc12)OB(F)F)/C=C/c1coc2ccccc12
inactive: [1] 88.1% | [2] 99.3% | [3] 48.1% | [4] 86.3% | [6] 75.3% | [7] 98.8% | [8] 91.3%

COc1c(Cl)c2c(c(OC)c1OC)-c1ccc(SC)c(=O)cc1[C@@H](NC(=O)OCC(F)(F)F)CC2
active: [2] 5.25% | [3] -36.9% | [6] 1.82%
inactive: [1] 43.1% | [4] 21.9% | [5] 14.8% | [7] 21.6% | [8] 10.4%

CCOC(=O)[C@@H](C)C[C@H](Cc1ccccc1)NC(=O)c1csc([C@@H](C[C@H](C(C)C)N(C)C(=O)[C@@H](NC(=O)[C@H]2C[C@H](O[Si](C)(C)C(C)(C)C)CCN2C)C(C)C)OC(C)=O)n1
inactive: [1] 37% [9.25 µM] | [4] 11.8% [9.25 µM] | [5] 13% [9.25 µM]
active: [2] -29.6% [9.25 µM] | [3] -57.5% [9.25 µM] | [6] -25.9% [9.25 µM] | [7] -1.53% [9.25 µM] | [8] 2.03% [9.25 µM]

CC1=CCC(OC(=O)C(C)(O)CCC(O)(C(=O)OC2(C)C=CC(O)(C(C)C)CC2)C(C)C)(C(C)C)CC1 (stereo not drawn)
inactive: [1] 93.9% | [2] 114% | [3] 104% | [4] 103% | [6] 101% | [7] 112% | [8] 108%

CCCCCC(=O)Oc1ccc(/C(=C(/C)Cc2ccc(OC)cc2)c2ccc(OCCCN(C)C)cc2)cc1
inactive: [1] 51.2% | [2] 88.8% | [3] 53.2% | [4] 82.4% | [6] 56.5% | [7] 69.3% | [8] 73.6%

COC(=O)/C=C1\S/C(=N\NC(=O)c2cc3ccc2/C=C\c2ccc(cc2)/C=C\3)N(c2ccccc2)C1=O
active: [1] -38.2% | [4] 7.39% | [6] 4.05% | [7] 3.64% | [8] 8.49%
inactive: [2] 35.5% | [3] 89.6% | [5] 23.2%

O=C(CCN1CCCC1)Nc1ccc2c(Nc3ccc(F)cc3)c3ccccc3nc2c1
active: [1] 7.84% | [3] -94.9% | [4] -25% | [6] -54.2% | [7] -80.3% | [8] 0.928%
inactive: [2] 51.2%

Cc1ccc(C(=O)/C(=C\c2ccc([N+](=O)[O-])cc2)S(=O)Cc2ccc(Cl)cc2)cc1 (stereo not drawn)
inactive: [2] 62% | [3] 50.1% | [5] 15.2% | [7] 58.8% | [8] 46.6%
active: [1] -19.1% | [4] 7.46% | [6] -50.1%

CC/C(=C\c1ccc(OC)cc1)C(=O)c1ccc(OC)cc1
inactive: [1] 85.8% | [2] 135% | [3] 73.1% | [4] 94.2% | [5] 107% | [6] 90.8% | [7] 93.5% | [8] 96.3%

COc1ccc(/C=C2\Oc3cc(OCCCCCN4CCCCC4)ccc3C2=O)cc1OC
active: [4] -61.3% | [6] -51.2%
inactive: [1] 72.4% | [2] 69.4% | [3] 99.2% | [5] 70.9% | [7] 94.7% | [8] 80.4%

CCCCCCOc1ccc(/C=N/Nc2cc(C)nc3ccc(Cl)cc23)cc1
inactive: [1] 34.5% | [2] 109%
active: [3] -75.9% | [4] -83.3% | [6] -58.9% | [7] -81.9% | [8] -68.2%

COc1ccccc1NS(=O)(=O)c1cccc(C(=O)Nc2ccc(Br)cc2)c1
inactive: [1] 21.2% | [2] 37.2% | [3] 35.3% | [4] 55.1% | [5] 32.5% | [6] 37.9% | [7] 57.5% | [8] 34.6%

O=C(CCN1CCCC1)Nc1ccc2c(Nc3ccc(Br)cc3)c3ccccc3nc2c1
inactive: [1] 13.6% | [2] 47.9%
active: [3] -88% | [4] -64.8% | [5] -66.8% | [6] -57.6% | [7] -73.4% | [8] -59.2%

O=C1/C=C/[C@@H](O)[C@@H]2C[C@@H](O)C[C@H]2/C=C/CCC[C@H](CCc2ccc3ncccc3c2)O1
inactive: [7] 12.9%
active: [1] 0.682% | [2] 7.66% | [3] 5.74% | [4] -14.2% | [6] -53.6% | [8] -40.3%

CN(C)c1ccc(Nc2c3ccccc3nc3cc(NC(=O)CCN4CCCC4)ccc23)cc1
active: [3] -94.4% | [4] -33.3% | [5] -21.8% | [6] -56.2% | [7] -83.3% | [8] -34.8%
inactive: [1] 12.1% | [2] 23.6%

c1ccc(Cn2cnc3ccc(-c4nc(-c5ccc6c(c5)ncn6C5CCCCC5)cn5ccnc45)cc32)cc1
active: [1] -2.12% | [2] -44.7% | [3] -6.16% | [4] 2.17% | [5] 2.03% | [6] -75.7% | [7] -88% | [8] -39.4%

Cn1ccc2c1CC1CN(Cc3ccco3)C(=O)C1C2C(=O)O (stereo not drawn)
inactive: [1] 98.7% | [2] 110% | [3] 101% | [4] 98.7% | [6] 104% | [7] 104% | [8] 101%

COc1ccc(C(=O)c2nc3ccccc3n2CC(=O)c2ccc(Cl)cc2)cc1
inactive: [1] 35.2% | [2] 47.9% | [4] 15.8% | [5] 11.9% | [6] 10.3% | [8] 28.4%
active: [3] -55.4%

CC(Oc1ccc(C(=O)O)cc1C(F)(F)F)c1ccc(Oc2ccccc2)cn1 (stereo not drawn)
inactive: [1] 100% | [2] 89.1% | [3] 77.4% | [4] 103% | [6] 103% | [7] 108% | [8] 92.2%

C=C1C(=O)O[C@H]2[C@H]1CC/C(COC(=O)NCc1c[nH]c3ccc(Cl)cc13)=C\CC[C@@]1(C)O[C@@H]21
inactive: [5] 17.2% | [7] 70.4% | [8] 13.8%
active: [1] -76.2% | [2] -65.6% | [3] -88.4% | [4] -74.3% | [6] -90.1%

C=C(C)[C@@H]1CC[C@]2(C(=O)N3CCN(C)CC3)CC[C@]3(C)[C@H](CC[C@@H]4[C@@]5(C)CC[C@H](OCCC#N)C(C)(C)[C@@H]5CC[C@]43C)[C@@H]12
active: [4] 7.33%
inactive: [1] 91.7% | [2] 107% | [3] 107% | [6] 44.4% | [7] 102% | [8] 48.2%

COc1cc(/C=C2\COc3ccc(-c4ccccc4)cc3C2=O)cc(OC)c1
inactive: [1] 70.3% | [2] 74.7% | [3] 66% | [4] 62.8% | [5] 57.3% | [6] 62.1% | [8] 68.5%

O=C1Nc2cc(Cl)ccc2/C1=C\c1c(-c2ccc(F)cc2)nc2ccccn12
inactive: [1] 24.2% | [2] 21.6% | [7] 31.5%
active: [3] -55% | [4] 9.82% | [6] -80.1% | [8] -1.1%

CC1(C)NCCC[C@]2(C)[C@H]3CC[C@@H]4[C@H]5[C@H](C(=O)/C=C/c6ccco6)CC[C@]5(CO)CC[C@@]4(C)[C@]3(C)CC[C@@H]12
inactive: [1] 75.7% | [2] 89.1% | [3] 66.7% | [4] 69.7% | [5] 46.6% | [6] 33.7% | [7] 91.4% | [8] 82.9%

Oc1ccc(OCCOc2ccc(O)cc2)cc1
inactive: [1] 72.5% | [2] 54.7% | [3] 47.2% | [4] 50.2% | [5] 55.7% | [6] 55.9% | [7] 47.1% | [8] 29.2%

O=S(=O)(NCCCNc1nccc(-c2c(-c3cccc(F)c3)nc3sccn23)n1)c1cccc2ccccc12
inactive: [1] 18.4% | [2] 65% | [3] 22.6% | [4] 42.1% | [5] 37.4% | [6] 32.4% | [7] 16.3% | [8] 26%
